# Assay results published in PubChem BioAssay (EPA / NIEHS).
# The source made the active and inactive calls. Rule for the calls: active = hit-call score of the fitted dose curve at least 0.9, where 1 is the maximum; inactive = score below 0.9.
# Legend:
# [1] = ATG_CRE_CIS: Attagene CIS-FACTORIAL HepG2 Assay for human cAMP Responsive Element (CRE) binding protein 3 (AID 2282926); details: HepG2 CRE cis-reporter, Attagene multiplexed mRNA; actives raise or lower the signal
# Procedure, shortened: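 Induced reporter mRNA from a CRE cis element, measured in HepG2 among many multiplexed units at 24 h. Detection used RT-PCR plus capillary electrophoresis of fluorescent fragments; DMSO served as negative control.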
# [2] = biological target: CCAAT/enhancer-binding protein beta (Homo sapiens) (UniProt P17676); test: ATG_C_EBP_CIS: Attagene CIS-FACTORIAL HepG2 Assay for human CCAAT/Enhancer Binding Protein (C/EBP) beta (AID 2282927); details: HepG2 Attagene cis-factorial transcription factor reporter; actives raise or lower the signal
# CCAAT/enhancer-binding protein beta (Homo sapiens), sequence (P17676 whole entry, looked up, the tested form may be a part): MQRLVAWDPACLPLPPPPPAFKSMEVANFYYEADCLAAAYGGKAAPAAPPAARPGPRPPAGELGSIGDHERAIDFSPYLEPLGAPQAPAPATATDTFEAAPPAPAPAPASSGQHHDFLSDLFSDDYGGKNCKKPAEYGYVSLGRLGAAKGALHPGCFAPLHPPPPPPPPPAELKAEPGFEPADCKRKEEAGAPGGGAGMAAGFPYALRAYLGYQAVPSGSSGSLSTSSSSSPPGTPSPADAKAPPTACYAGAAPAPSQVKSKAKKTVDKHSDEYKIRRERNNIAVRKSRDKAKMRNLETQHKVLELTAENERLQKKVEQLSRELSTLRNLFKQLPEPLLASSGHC
# Procedure, shortened: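 Endogenous C/EBPb-driven reporter transcripts measured in transfected human HepG2 cells at 24 h via RT-PCR and capillary electrophoresis of labelled fragments. Activity fitted in both directions relative to DMSO baseline.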
# [3] = ATG_CMV_CIS: Attagene CIS-FACTORIAL HepG2 Assay for human CMV (Internal Marker) (AID 2282928); details: HepG2 CMV promoter reporter, transcription factor profiling; actives raise or lower the signal;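 note: endpoint acts as a background internal control marker rather than a target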
# Procedure, shortened: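 Readout: fluorescent reporter cDNA fragments separated by capillary electrophoresis after RT-PCR and HpaI cut. Cells: HepG2 carrying transfected cis-promoter reporter constructs, dosed 24 h. Endpoint serves as background internal-marker control, fit bidirectionally versus DMSO.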
# [4] = ATG_DR4_LXR_CIS: Attagene CIS-FACTORIAL HepG2 Assay for human Liver X Receptor (LXR), DR4 submotif (AID 2282929); details: HepG2 Attagene DR4 cis-reporter, mRNA transcription; actives raise or lower the signal
# Procedure, shortened: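 DR4 cis-reporter in HepG2, 24 h exposure. Detection: RT-PCR, 6-FAM labelling, CE fragment analysis. Endpoint fitted bidirectionally, DMSO = baseline.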
# [5] = biological target: Aryl hydrocarbon receptor (Homo sapiens) (UniProt P35869); test: ATG_Ahr_CIS: Attagene CIS-FACTORIAL HepG2 Assay for human Aryl Hydrocarbon Receptor (Ahr) (AID 2282930); details: HepG2 AhR cis-factorial reporter transcription; actives raise or lower the signal
# Aryl hydrocarbon receptor (Homo sapiens), sequence (P35869 whole entry, looked up): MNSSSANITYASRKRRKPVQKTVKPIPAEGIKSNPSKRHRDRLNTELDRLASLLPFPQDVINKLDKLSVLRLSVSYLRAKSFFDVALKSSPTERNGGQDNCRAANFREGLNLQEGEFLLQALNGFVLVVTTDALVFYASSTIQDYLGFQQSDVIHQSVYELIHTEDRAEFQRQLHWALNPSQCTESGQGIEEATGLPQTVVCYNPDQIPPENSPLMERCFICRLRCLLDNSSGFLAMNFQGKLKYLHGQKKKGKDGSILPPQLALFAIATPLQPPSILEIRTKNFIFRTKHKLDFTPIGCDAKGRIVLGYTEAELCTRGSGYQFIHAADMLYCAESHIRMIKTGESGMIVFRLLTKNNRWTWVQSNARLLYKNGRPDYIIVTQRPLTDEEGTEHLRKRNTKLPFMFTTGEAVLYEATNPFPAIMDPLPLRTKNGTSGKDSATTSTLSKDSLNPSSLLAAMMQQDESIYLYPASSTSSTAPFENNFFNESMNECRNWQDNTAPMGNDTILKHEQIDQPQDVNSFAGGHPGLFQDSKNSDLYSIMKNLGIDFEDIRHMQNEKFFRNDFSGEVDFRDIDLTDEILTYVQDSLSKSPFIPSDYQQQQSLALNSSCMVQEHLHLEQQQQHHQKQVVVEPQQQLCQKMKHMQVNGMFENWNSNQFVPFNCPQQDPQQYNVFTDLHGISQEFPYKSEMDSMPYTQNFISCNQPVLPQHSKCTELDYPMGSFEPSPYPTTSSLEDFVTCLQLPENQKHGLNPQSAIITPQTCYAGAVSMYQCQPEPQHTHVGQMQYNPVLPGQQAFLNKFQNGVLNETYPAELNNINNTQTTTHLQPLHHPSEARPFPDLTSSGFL
# Procedure, shortened: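 Reporter mRNA levels, quantified by RT-PCR and fluorescent capillary electrophoresis, reflect endogenous AhR transcriptional activity in HepG2 cells carrying transfected cis-promoter reporter constructs. Readout at 24 h post-dose; gain or loss fitted against DMSO baseline.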
# [6] = ATG_AP_1_CIS: Attagene CIS-FACTORIAL HepG2 Assay for human Activator Protein 1 (AP-1) (AID 2282931); details: HepG2 Attagene cis-factorial AP-1 reporter mRNA; actives raise or lower the signal
# Procedure, shortened: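 Cis-regulated reporter units transiently expressed in HepG2 report endogenous transcription-factor activity. Signal: reporter mRNA at 24 h, via RT-PCR and fluorescent capillary electrophoresis. Endpoint derived by bidirectional fitting, DMSO as negative control.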
# [7] = ATG_AP_2_CIS: Attagene CIS-FACTORIAL HepG2 Assay for human Activator Protein 2 (AP-2) (AID 2282932); details: HepG2 AP-2 cis-reporter, Attagene transcription factor profiling; actives raise or lower the signal
# Procedure, shortened: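 Endogenous transcription factor activity is reported through transfected multiplex reporter constructs in HepG2, after 24 h of compound exposure. Transcripts were quantified by RT-PCR and capillary electrophoresis of fluorescent fragments. Bidirectional fit against DMSO.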
# [8] = ATG_BRE_CIS: Attagene CIS-FACTORIAL HepG2 Assay for human Bone Morphogenetic Protein (BMP) Response Element (BRE) (AID 2282933); details: HepG2 BMP response element reporter, Attagene transcription factor profiling; actives raise or lower the signal
# Procedure, shortened: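 Read-out: reporter mRNA induction quantified by RT-PCR and capillary electrophoresis after 24 h chemical exposure of transfected HepG2 cells. Endogenous factor activity on the BMP response element; gain or loss fitted against DMSO baseline.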
# [9] = biological target: Retinoic acid receptor alpha (Homo sapiens) (UniProt P10276); test: ATG_DR5_RAR_CIS: Attagene CIS-FACTORIAL HepG2 Assay for human Retinoic Acid Receptor Alpha (RARE), DR5 submotif (AID 2282934); details: HepG2 Attagene cis-factorial RARE DR5 reporter, mRNA; actives raise or lower the signal
# Retinoic acid receptor alpha (Homo sapiens), sequence (P10276 whole entry, looked up): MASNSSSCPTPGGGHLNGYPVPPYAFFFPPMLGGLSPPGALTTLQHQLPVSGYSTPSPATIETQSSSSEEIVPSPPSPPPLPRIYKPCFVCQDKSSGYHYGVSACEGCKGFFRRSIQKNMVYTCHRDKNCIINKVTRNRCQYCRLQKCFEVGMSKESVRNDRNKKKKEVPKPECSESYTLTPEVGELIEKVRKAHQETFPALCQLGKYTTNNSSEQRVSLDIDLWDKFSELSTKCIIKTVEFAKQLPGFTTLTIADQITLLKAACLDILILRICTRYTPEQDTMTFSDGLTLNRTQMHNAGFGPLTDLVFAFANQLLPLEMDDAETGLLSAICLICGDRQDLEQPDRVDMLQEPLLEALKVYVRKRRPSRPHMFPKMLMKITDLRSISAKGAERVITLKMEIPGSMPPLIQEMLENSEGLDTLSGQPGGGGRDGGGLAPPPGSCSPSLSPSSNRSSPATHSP
# Procedure, shortened: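 Reporter transcripts from a DR5-regulated unit, measured via RT-PCR plus capillary electrophoresis, reflect endogenous RAR activity in transiently transfected human HepG2 liver cells. Exposure lasted 24 h; gain or loss of signal scored against DMSO.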
# [10] = ATG_E_Box_CIS: Attagene CIS-FACTORIAL HepG2 Assay for human Enhancer Box (E-box) (AID 2282936); details: HepG2 E-box cis-reporter transcription, actives raise or lower the signal
# Procedure, shortened: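 E-box-driven reporter transcripts measured in transiently transfected HepG2 after 24 h exposure: RNA reverse-transcribed, PCR-amplified, fluorescently labelled, digested and resolved by capillary electrophoresis. Gain or loss relative to DMSO.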
# [11] = ATG_M_61_CIS: Attagene CIS-FACTORIAL HepG2 Assay for M61 Transcription Factor (Internal Marker) (AID 2282937); details: HepG2 Attagene CIS-FACTORIAL M61 internal marker reporter; actives raise or lower the signal
# Procedure, shortened: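 Background-control endpoint: HepG2 cells with cis-regulated reporter constructs, 24 h exposure, reporter mRNA detected via fluorescent primer extension and capillary electrophoresis; values from bidirectional fitting with DMSO baseline.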
# [12] = ATG_EGR_CIS: Attagene CIS-FACTORIAL HepG2 Assay for human Early Growth Response 1 (EGR1) (AID 2282938); details: HepG2 Attagene CIS-FACTORIAL EGR reporter mRNA; actives raise or lower the signal
# Procedure, shortened: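 Endpoint derived by bidirectional fitting versus DMSO vehicle. Method: cis-promoter reporter units transfected into HepG2, 24 h dosing, RNA isolation, RT-PCR with 6-FAM primer extension and HpaI digestion, then capillary electrophoresis fluorescence detection.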
# [13] = ATG_M_19_CIS: Attagene CIS-FACTORIAL HepG2 Assay for M19 Transcription Factor (Internal Marker) (AID 2282939); details: HepG2 Attagene CIS-FACTORIAL M19 internal marker reporter; actives raise or lower the signal
# Procedure, shortened: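 Readout: fluorescent reporter-transcript fragments by capillary electrophoresis after RT-PCR. Human HepG2 liver cells carried transfected MRTU constructs reporting endogenous transcription-factor activity; exposure 24 h. Gain or loss of signal fitted relative to DMSO.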
# [14] = ATG_Ets_CIS: Attagene CIS-FACTORIAL HepG2 Assay for human Erythroblast Transformation Specific (ETS) (AID 2282941); details: HepG2 ETS cis-reporter transcription, actives raise or lower the signal
# Procedure, shortened: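 RT-PCR/capillary electrophoresis fluorescence read-out of reporter mRNA; HepG2 transient multi-reporter transfection; 24 h compound exposure; gain or loss of signal fitted bidirectionally relative to DMSO.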
# [15] = biological target: Hepatocyte nuclear factor 3-beta (Homo sapiens) (UniProt Q9Y261); test: ATG_FoxA2_CIS: Attagene CIS-FACTORIAL HepG2 Assay for human Forkhead box A2 (FOXA2) (AID 2282942); details: HepG2 cis-reporter transcription factor activity, 24 h; actives raise or lower the signal
# Hepatocyte nuclear factor 3-beta (Homo sapiens), sequence (Q9Y261 whole entry, looked up): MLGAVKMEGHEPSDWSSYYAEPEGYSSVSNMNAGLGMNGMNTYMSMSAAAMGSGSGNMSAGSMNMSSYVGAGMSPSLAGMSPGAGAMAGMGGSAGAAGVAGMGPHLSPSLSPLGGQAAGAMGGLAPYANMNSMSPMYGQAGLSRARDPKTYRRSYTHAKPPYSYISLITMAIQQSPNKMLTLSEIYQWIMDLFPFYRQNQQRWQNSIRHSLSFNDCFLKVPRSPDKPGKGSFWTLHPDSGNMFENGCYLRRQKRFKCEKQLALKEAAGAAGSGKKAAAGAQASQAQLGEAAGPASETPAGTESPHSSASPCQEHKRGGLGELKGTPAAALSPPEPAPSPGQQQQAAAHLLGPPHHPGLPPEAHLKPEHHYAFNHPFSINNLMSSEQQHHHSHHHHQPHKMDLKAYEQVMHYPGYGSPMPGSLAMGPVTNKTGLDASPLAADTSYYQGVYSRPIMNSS
# Procedure, shortened: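 Measured: reporter mRNA induction or loss in HepG2 transiently carrying multiple cis-regulated reporter units, 24 h after dosing. Quantified by RT-PCR plus capillary electrophoresis, normalised to DMSO.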
# [16] = ATG_FoxO_CIS: Attagene CIS-FACTORIAL HepG2 Assay for human Forkhead box O (FoxO) (AID 2282943); details: HepG2 Attagene cis-reporter, FoxO element, mRNA; actives raise or lower the signal
# Procedure, shortened: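 Endogenous transcription factor activity read from multiplexed cis-promoter reporter transcripts in transiently transfected HepG2, 24 h after dosing. Reporter RNA measured via RT-PCR plus capillary electrophoresis of FAM-labeled products; gain or loss relative to DMSO.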
# [17] = ATG_GATA_CIS: Attagene CIS-FACTORIAL HepG2 Assay for human GATA Binding Protein (AID 2282944); details: HepG2 GATA cis-element reporter, Attagene multiplex mRNA; actives raise or lower the signal
# Procedure, shortened: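 Read-out: fluorescent reporter mRNA fragments resolved by capillary electrophoresis after RT-PCR. Human liver HepG2 cells carried transiently transfected cis-regulated reporter constructs; chemicals incubated 24 h; gain or loss of signal fitted relative to DMSO.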
# [18] = ATG_GLI_CIS: Attagene CIS-FACTORIAL HepG2 Assay for human Zinc Finger Protein GLI1 (AID 2282945); details: HepG2, Attagene cis-factorial reporter mRNA, GLI element; actives raise or lower the signal
# Procedure, shortened: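 Bidirectional curve fits relative to DMSO, using reporter mRNA levels from RT-PCR plus capillary electrophoresis. Cells were HepG2 transiently carrying cis-regulated reporter constructs, harvested 24 h after dosing.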
# [19] = biological target: Transcription factor E2F1 (Homo sapiens) (UniProt Q01094); test: ATG_E2F_CIS: Attagene CIS-FACTORIAL HepG2 Assay for human E2F Transcription Factor 1 (AID 2282935); details: HepG2 Attagene cis-reporter, E2F reporter RNA transcripts; actives raise or lower the signal
# Transcription factor E2F1 (Homo sapiens), sequence (Q01094 whole entry, looked up): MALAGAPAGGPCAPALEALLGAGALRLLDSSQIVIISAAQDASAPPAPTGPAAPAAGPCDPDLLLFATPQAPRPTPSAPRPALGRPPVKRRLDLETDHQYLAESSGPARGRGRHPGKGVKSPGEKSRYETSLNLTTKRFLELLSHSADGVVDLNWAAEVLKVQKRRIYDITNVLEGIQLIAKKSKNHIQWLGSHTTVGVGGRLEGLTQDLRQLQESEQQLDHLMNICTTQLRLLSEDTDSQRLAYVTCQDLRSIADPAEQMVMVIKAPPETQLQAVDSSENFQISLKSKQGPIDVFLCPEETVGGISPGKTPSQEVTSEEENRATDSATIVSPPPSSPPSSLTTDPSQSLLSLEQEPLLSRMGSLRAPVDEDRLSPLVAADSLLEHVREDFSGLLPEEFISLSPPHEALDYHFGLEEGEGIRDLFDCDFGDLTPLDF
# Procedure, shortened: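 Gain or loss of reporter transcript, fitted against DMSO, reflects E2F1-driven transcription. Transiently transfected HepG2 dosed 24 h before RNA isolation. Quantified by fluorescent RT-PCR products separated by capillary electrophoresis.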
structure (smiles),measurement,setting,value
O=C(O)c1cc(C(=O)O)cc([N+](=O)[O-])c1,outcome,[1],inactive
same,outcome,[2],inactive
same,outcome,[3],inactive
same,outcome,[4],inactive
same,outcome,[5],inactive
same,outcome,[6],inactive
same,outcome,[7],inactive
same,outcome,[8],inactive
same,outcome,[9],inactive
same,outcome,[10],inactive
same,outcome,[11],inactive
same,outcome,[12],inactive
same,outcome,[13],inactive
same,outcome,[14],inactive
same,outcome,[15],inactive
same,outcome,[16],inactive
same,outcome,[17],inactive
same,outcome,[18],inactive
O=C1OC(=O)c2c(Br)c(Br)c(Br)c(Br)c21,outcome,[1],inactive
same,outcome,[2],inactive
same,outcome,[3],inactive
same,outcome,[4],inactive
same,outcome,[5],inactive
same,outcome,[6],inactive
same,outcome,[7],inactive
same,outcome,[8],inactive
same,outcome,[9],inactive
same,outcome,[10],inactive
same,outcome,[11],inactive
same,outcome,[12],inactive
same,outcome,[13],inactive
same,outcome,[14],inactive
same,outcome,[15],inactive
same,AC50,[16],165 µM (active)
same,outcome,[17],inactive
CN(C)C(=O)Nc1ccc(Oc2ccc(Cl)cc2)cc1,outcome,[1],inactive
same,outcome,[2],inactive
same,AC50,[3],71.9 µM (active)
same,AC50,[4],72 µM (active)
same,outcome,[5],inactive
same,AC50,[6],100 µM (active)
same,AC50,[8],113 µM (active)
same,outcome,[9],inactive
same,outcome,[10],inactive
same,outcome,[11],inactive
same,outcome,[12],inactive
same,outcome,[13],inactive
same,outcome,[14],inactive
same,outcome,[16],inactive
same,outcome,[17],inactive
same,outcome,[18],inactive
O=[N+]([O-])c1ccc(O)cc1C(F)(F)F,AC50,[1],48 µM (active)
same,AC50,[2],58.8 µM (active)
same,AC50,[3],100 µM (active)
same,outcome,[4],inactive
same,AC50,[5],53.8 µM (active)
same,AC50,[6],71.8 µM (active)
same,AC50,[8],37.5 µM (active)
same,outcome,[9],inactive
same,outcome,[19],inactive
same,outcome,[10],inactive
same,outcome,[11],inactive
same,outcome,[12],inactive
same,outcome,[13],inactive
same,outcome,[14],inactive
same,outcome,[15],inactive
same,outcome,[16],inactive
same,outcome,[17],inactive
same,outcome,[18],inactive
CCCCCCCCCCCCS(=O)(=O)Cl,outcome,[1],inactive
same,outcome,[2],inactive
same,outcome,[3],inactive
same,outcome,[4],inactive
same,outcome,[5],inactive
same,outcome,[6],inactive
same,outcome,[8],inactive
same,outcome,[9],inactive
same,outcome,[19],inactive
same,outcome,[10],inactive
same,outcome,[11],inactive
same,outcome,[12],inactive
same,outcome,[13],inactive
same,outcome,[14],inactive
same,outcome,[15],inactive
same,outcome,[16],inactive
same,outcome,[17],inactive
same,outcome,[18],inactive
C=CCOC(=O)CCCCCC,outcome,[1],inactive
same,outcome,[2],inactive
same,outcome,[3],inactive
same,outcome,[4],inactive
same,outcome,[5],inactive
same,outcome,[6],inactive
same,outcome,[8],inactive
same,outcome,[9],inactive
same,outcome,[19],inactive
same,outcome,[10],inactive
same,outcome,[11],inactive
same,outcome,[12],inactive
same,outcome,[13],inactive
same,outcome,[14],inactive
same,outcome,[15],inactive
same,outcome,[16],inactive
same,outcome,[17],inactive
same,outcome,[18],inactive
C=CC(C)(O)CCC=C(C)C (configuration not stated),outcome,[1],inactive
same,outcome,[2],inactive
same,outcome,[3],inactive
same,outcome,[4],inactive
same,outcome,[5],inactive
same,outcome,[6],inactive
same,outcome,[8],inactive
same,outcome,[9],inactive
same,outcome,[19],inactive
same,outcome,[10],inactive
same,outcome,[11],inactive
same,outcome,[12],inactive
same,outcome,[13],inactive
same,outcome,[14],inactive
same,outcome,[15],inactive
same,outcome,[16],inactive
same,outcome,[17],inactive
same,outcome,[18],inactive
C=C(C)[C@H]1CC=C(C)C(=O)C1,outcome,[1],inactive
same,outcome,[2],inactive
same,outcome,[3],inactive
same,outcome,[4],inactive
same,outcome,[5],inactive
same,outcome,[6],inactive
same,outcome,[8],inactive
same,outcome,[10],inactive
same,outcome,[11],inactive
same,outcome,[12],inactive
same,outcome,[13],inactive
same,outcome,[14],inactive
same,outcome,[15],inactive
same,outcome,[16],inactive
